# Assay results from the supplement of paper PMC4466140.
# Columns and labels:
# Experiment in all cases: SPOT peptide array binding signal intensity (averaged, normalized) (arbitrary units (background-subtracted, floor 0; scale differs between SH3 domains)); higher = stronger binding of the SH3 domain to the peptide
# [1] = biological target: AgAbp1
# Summary of the method: (§1)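 Spot intensities were captured after detection with anti-GST antibody, an HRP-linked anti-mouse secondary and luminol, and quantified with Genespotter. The probes were GST-fused SH3 domains from four yeast species, produced in E. coli BL21(DE3), purified on glutathione Sepharose and incubated at 10 μg/ml overnight at 4°C on cellulose-bound synthetic 15-mer peptides with cysteines replaced by serines. Binding signal is the normalized, background-subtracted spot intensity averaged over replicates, and its arbitrary units differ between domains.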
# [2] = biological target: AgBbc1
# Summary of the method: as §1
# [3] = biological target: AgBem1-D1
# Summary of the method: as §1
# [4] = biological target: AgBzz1-D1
# Summary of the method: as §1
# [5] = biological target: AgBzz1-D2
# Summary of the method: as §1
# [6] = biological target: AgCyk3
# Summary of the method: as §1
# [7] = biological target: AgFus1
# Summary of the method: as §1
# [8] = biological target: AgHof1
# Summary of the method: as §1
# [9] = biological target: AgHse1
# Summary of the method: as §1
# [10] = biological target: AgLsb1
# Summary of the method: as §1
# [11] = biological target: AgLsb4
# Summary of the method: as §1
# [12] = biological target: AgMyo5
# Summary of the method: as §1
# [13] = biological target: AgNbp2
# Summary of the method: as §1
# [14] = biological target: AgRvs167
# Summary of the method: as §1
# [15] = biological target: AgSho1
# Summary of the method: as §1
# [16] = biological target: AgSla1-D1-D2
# Summary of the method: as §1
# [17] = biological target: AgSla1-D3
# Summary of the method: as §1
# [18] = biological target: CaAbp1-D1
# Summary of the method: as §1
# [19] = biological target: CaAbp1-D2
# Summary of the method: as §1
# [20] = biological target: CaBbc1
# Summary of the method: as §1
# [21] = biological target: CaBem1-D1
# Summary of the method: as §1
# [22] = biological target: CaBzz1-D1
# Summary of the method: as §1
# [23] = biological target: CaBzz1-D2
# Summary of the method: as §1
# [24] = biological target: CaCyk3
# Summary of the method: as §1
# [25] = biological target: CaFus1
# Summary of the method: as §1
# [26] = biological target: CaHof1
# Summary of the method: as §1
# [27] = biological target: CaHse1
# Summary of the method: as §1
# [28] = biological target: CaLsb1
# Summary of the method: as §1
# [29] = biological target: CaLsb4
# Summary of the method: as §1
# [30] = biological target: CaMyo5
# Summary of the method: as §1
# [31] = biological target: CaNbp2
# Summary of the method: as §1
# [32] = biological target: CaRvs167
# Summary of the method: as §1
# [33] = biological target: CaRvs167-3
# Summary of the method: as §1
# [34] = biological target: CaSho1
# Summary of the method: as §1
# [35] = biological target: CaSla1-D1-D2
# Summary of the method: as §1
# [36] = biological target: CaSla1-D3
# Summary of the method: as §1
# [37] = biological target: ScAbp1
# Summary of the method: as §1
# [38] = biological target: ScBbc1
# Summary of the method: as §1
# [39] = biological target: ScBem1-D1
# Summary of the method: as §1
# [40] = biological target: ScBzz1-D1
# Summary of the method: as §1
# [41] = biological target: ScBzz1-D2
# Summary of the method: as §1
# [42] = biological target: ScCyk3
# Summary of the method: as §1
# [43] = biological target: ScFus1
# Summary of the method: as §1
# [44] = biological target: ScHof1
# Summary of the method: as §1
# [45] = biological target: ScHse1
# Summary of the method: as §1
# [46] = biological target: ScLsb1
# Summary of the method: as §1
# [47] = biological target: ScLsb2
# Summary of the method: as §1
# [48] = biological target: ScLsb3
# Summary of the method: as §1
# [49] = biological target: ScLsb4
# Summary of the method: as §1
# [50] = biological target: ScMyo3
# Summary of the method: as §1
# [51] = biological target: ScMyo5
# Summary of the method: as §1
# [52] = biological target: ScNbp2
# Summary of the method: as §1
# [53] = biological target: ScPex13
# Summary of the method: as §1
# [54] = biological target: ScRvs167
# Summary of the method: as §1
# [55] = biological target: ScSho1
# Summary of the method: as §1
# [56] = biological target: ScSla1-D1-D2
# Summary of the method: as §1
# [57] = biological target: ScSla1-D3
# Summary of the method: as §1
# [58] = biological target: SpAbp1-D1
# Summary of the method: as §1
# [59] = biological target: SpBbc1
# Summary of the method: as §1
# [60] = biological target: SpBzz1-D1
# Summary of the method: as §1
# [61] = biological target: SpBzz1-D2
# Summary of the method: as §1
# [62] = biological target: SpCyk3
# Summary of the method: as §1
# [63] = biological target: SpHof1
# Summary of the method: as §1
# [64] = biological target: SpHof1-2
# Summary of the method: as §1
# [65] = biological target: SpHof1-3
# Summary of the method: as §1
# [66] = biological target: SpHse1
# Summary of the method: as §1
# [67] = biological target: SpLsb1
# Summary of the method: as §1
# [68] = biological target: SpLsb4
# Summary of the method: as §1
# [69] = biological target: SpMyo1
# Summary of the method: as §1
# [70] = biological target: SpNbp2
# Summary of the method: as §1
# [71] = biological target: SpPex13
# Summary of the method: as §1
# [72] = biological target: SpRvs167
# Summary of the method: as §1
# [73] = biological target: SpSla1-D1-D2
# Summary of the method: as §1
# [74] = biological target: SpSla1-D3
# Summary of the method: as §1
binder,measurement,setting,value
LYEAMPPTLPHRDWK,SPOT peptide array binding signal intensity,[1],1
same,SPOT peptide array binding signal intensity,[2],2.5
same,SPOT peptide array binding signal intensity,[3],13.5
same,SPOT peptide array binding signal intensity,[4],≤ 0
same,SPOT peptide array binding signal intensity,[5],≤ 0
same,SPOT peptide array binding signal intensity,[6],2
same,SPOT peptide array binding signal intensity,[7],33
same,SPOT peptide array binding signal intensity,[8],0.5
same,SPOT peptide array binding signal intensity,[9],50
same,SPOT peptide array binding signal intensity,[10],30.5
same,SPOT peptide array binding signal intensity,[11],518
same,SPOT peptide array binding signal intensity,[12],0.5
same,SPOT peptide array binding signal intensity,[13],154
same,SPOT peptide array binding signal intensity,[14],30.2
same,SPOT peptide array binding signal intensity,[15],26.5
same,SPOT peptide array binding signal intensity,[16],≤ 0
same,SPOT peptide array binding signal intensity,[17],≤ 0
same,SPOT peptide array binding signal intensity,[18],8
same,SPOT peptide array binding signal intensity,[19],1.5
same,SPOT peptide array binding signal intensity,[20],16.5
same,SPOT peptide array binding signal intensity,[21],16
same,SPOT peptide array binding signal intensity,[22],50.5
same,SPOT peptide array binding signal intensity,[23],27.2
same,SPOT peptide array binding signal intensity,[24],≤ 0
same,SPOT peptide array binding signal intensity,[25],327
same,SPOT peptide array binding signal intensity,[26],0.5
same,SPOT peptide array binding signal intensity,[27],150
same,SPOT peptide array binding signal intensity,[28],0.5
same,SPOT peptide array binding signal intensity,[29],806
same,SPOT peptide array binding signal intensity,[30],12
same,SPOT peptide array binding signal intensity,[31],141
same,SPOT peptide array binding signal intensity,[32],195
same,SPOT peptide array binding signal intensity,[33],6
same,SPOT peptide array binding signal intensity,[34],130
same,SPOT peptide array binding signal intensity,[35],25.5
same,SPOT peptide array binding signal intensity,[36],60.5
same,SPOT peptide array binding signal intensity,[37],≤ 0
same,SPOT peptide array binding signal intensity,[38],≤ 0
same,SPOT peptide array binding signal intensity,[39],≤ 0
same,SPOT peptide array binding signal intensity,[40],≤ 0
same,SPOT peptide array binding signal intensity,[41],21
same,SPOT peptide array binding signal intensity,[42],3
same,SPOT peptide array binding signal intensity,[43],95.5
same,SPOT peptide array binding signal intensity,[44],4.5
same,SPOT peptide array binding signal intensity,[45],15
same,SPOT peptide array binding signal intensity,[46],13
same,SPOT peptide array binding signal intensity,[47],2
same,SPOT peptide array binding signal intensity,[48],736
same,SPOT peptide array binding signal intensity,[49],636
same,SPOT peptide array binding signal intensity,[50],19.5
same,SPOT peptide array binding signal intensity,[51],0.5
same,SPOT peptide array binding signal intensity,[52],252
same,SPOT peptide array binding signal intensity,[53],807
same,SPOT peptide array binding signal intensity,[54],374
same,SPOT peptide array binding signal intensity,[55],257
same,SPOT peptide array binding signal intensity,[56],46
same,SPOT peptide array binding signal intensity,[57],85.5
same,SPOT peptide array binding signal intensity,[58],≤ 0
same,SPOT peptide array binding signal intensity,[59],2
same,SPOT peptide array binding signal intensity,[60],67
same,SPOT peptide array binding signal intensity,[61],0.5
same,SPOT peptide array binding signal intensity,[62],3
same,SPOT peptide array binding signal intensity,[63],2
same,SPOT peptide array binding signal intensity,[64],2
same,SPOT peptide array binding signal intensity,[65],0.5
same,SPOT peptide array binding signal intensity,[66],78.5
same,SPOT peptide array binding signal intensity,[67],2.25
same,SPOT peptide array binding signal intensity,[68],1290
same,SPOT peptide array binding signal intensity,[69],32.5
same,SPOT peptide array binding signal intensity,[70],22.5
same,SPOT peptide array binding signal intensity,[71],38.5
same,SPOT peptide array binding signal intensity,[72],282
same,SPOT peptide array binding signal intensity,[73],1
same,SPOT peptide array binding signal intensity,[74],21
PPIPNAPLSPAPAVP,SPOT peptide array binding signal intensity,[1],1
same,SPOT peptide array binding signal intensity,[2],≤ 0
same,SPOT peptide array binding signal intensity,[3],18.5
same,SPOT peptide array binding signal intensity,[4],≤ 0
same,SPOT peptide array binding signal intensity,[5],≤ 0
same,SPOT peptide array binding signal intensity,[6],≤ 0
same,SPOT peptide array binding signal intensity,[7],2
same,SPOT peptide array binding signal intensity,[8],1
same,SPOT peptide array binding signal intensity,[9],2.5
same,SPOT peptide array binding signal intensity,[10],3
same,SPOT peptide array binding signal intensity,[11],9
same,SPOT peptide array binding signal intensity,[12],1300
same,SPOT peptide array binding signal intensity,[13],3.5
same,SPOT peptide array binding signal intensity,[14],0.167
same,SPOT peptide array binding signal intensity,[15],≤ 0
same,SPOT peptide array binding signal intensity,[16],1
same,SPOT peptide array binding signal intensity,[17],≤ 0
same,SPOT peptide array binding signal intensity,[18],≤ 0
same,SPOT peptide array binding signal intensity,[19],≤ 0
same,SPOT peptide array binding signal intensity,[20],2
same,SPOT peptide array binding signal intensity,[21],7
same,SPOT peptide array binding signal intensity,[22],≤ 0
same,SPOT peptide array binding signal intensity,[23],10.5
same,SPOT peptide array binding signal intensity,[24],≤ 0
same,SPOT peptide array binding signal intensity,[25],59
same,SPOT peptide array binding signal intensity,[26],≤ 0
same,SPOT peptide array binding signal intensity,[27],0.5
same,SPOT peptide array binding signal intensity,[28],≤ 0
same,SPOT peptide array binding signal intensity,[29],≤ 0
same,SPOT peptide array binding signal intensity,[30],952
TKHKAPPPPPPTAET,SPOT peptide array binding signal intensity,[61],6.25
same,SPOT peptide array binding signal intensity,[62],0.5
same,SPOT peptide array binding signal intensity,[63],1
same,SPOT peptide array binding signal intensity,[64],≤ 0
same,SPOT peptide array binding signal intensity,[65],≤ 0
same,SPOT peptide array binding signal intensity,[66],≤ 0
same,SPOT peptide array binding signal intensity,[67],0.5
same,SPOT peptide array binding signal intensity,[68],≤ 0
same,SPOT peptide array binding signal intensity,[69],215
same,SPOT peptide array binding signal intensity,[70],14.5
same,SPOT peptide array binding signal intensity,[71],≤ 0
same,SPOT peptide array binding signal intensity,[72],≤ 0
same,SPOT peptide array binding signal intensity,[73],2
same,SPOT peptide array binding signal intensity,[74],1
